Results: PubChem BioAssay (EPA / NIEHS)
The source made the active and inactive calls. Rule for the calls: active = hit-call score of the fitted dose curve at least 0.9, where 1 is the maximum; inactive = score below 0.9.

Assays:
Conditions in all cases: mRNA level, 48 h; actives raise or lower the signal
[1] = read-out: Glutathione S-Transferase (GSTA2), GSTA2 (gene 2939); experiment: LTEA_HepaRG_GSTA2: Life Technologies and Expression Analysis (LTEA) Assay for Glutathione S-Transferase (GSTA2) using HepaRG (AID 2283497)
Procedure, shortened: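 Differentiated human HepaRG cells were exposed in duplicate for 48 h in serum-free induction medium, 8 points from 100 uM top in half-log steps, 0.5% DMSO. GSTA2 mRNA was measured by TaqMan qRT-PCR, normalized to ACTB, GAPDH and POLR2A; bidirectional fit versus DMSO.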

[2] = read-out: Glutamate-cysteine ligase catalytic (GCLC), GCLC (gene 2729); experiment: LTEA_HepaRG_GCLC: Life Technologies and Expression Analysis (LTEA) Assay for Glutamate-cysteine ligase catalytic (GCLC) using HepaRG (AID 2283498)
Procedure, shortened: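 Differentiated HepaRG cells exposed 48 h in serum-free induction medium, eight-point half-log series topping at 100 uM in 0.5% DMSO, duplicates. GCLC mRNA by qRT-PCR normalized to ACTB, GAPDH and POLR2A, fitted bidirectionally versus DMSO.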

[3] = read-out: Glutamate-cysteine ligase regulatory (GCLM), GCLM (gene 2730); experiment: LTEA_HepaRG_GCLM: Life Technologies and Expression Analysis (LTEA) Assay for Glutamate-cysteine ligase regulatory (GCLM) using HepaRG (AID 2283500)
Procedure, shortened: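 Differentiated HepaRG cells exposed 48 h in serum-free induction medium to eight half-log concentrations up to 100 uM (0.5% DMSO). GCLM mRNA by TaqMan qRT-PCR, normalized to ACTB, GAPDH and POLR2A; bidirectional fit versus DMSO.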

[4] = read-out: Glutathione S-transferase M3 (GSTM3), GSTM3 (gene 2947); experiment: LTEA_HepaRG_GSTM3: Life Technologies and Expression Analysis (LTEA) Assay for Glutathione S-transferase M3 (GSTM3) using HepaRG (AID 2283501)
Procedure, shortened: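 Differentiated human HepaRG cells were exposed in duplicate for 48 h in serum-free induction medium, 8 points from 100 uM top in half-log steps, 0.5% DMSO. GSTM3 mRNA was measured by TaqMan qRT-PCR, normalized to ACTB, GAPDH and POLR2A; bidirectional fit versus DMSO.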

[5] = read-out: Heat shock 70 kDa protein 1 (HSPA1A), gene 3303; experiment: LTEA_HepaRG_HSPA1A: Life Technologies and Expression Analysis (LTEA) Assay for Heat shock 70 kDa protein 1 (HSPA1A) using HepaRG (AID 2283502)
Procedure, shortened: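 Human HepaRG cells in serum-free induction medium were exposed in duplicate for 48 h to 8 half-log concentrations, highest 100 uM, in 0.5% DMSO. HSPA1A mRNA read by TaqMan qRT-PCR, normalized to ACTB, GAPDH, POLR2A, fitted bidirectionally against DMSO.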

[6] = read-out: Hypoxia-inducible factor 1-alpha (Homo sapiens) (UniProt Q16665); experiment: LTEA_HepaRG_HIF1A: Life Technologies and Expression Analysis (LTEA) Assay for Hypoxia-inducible factor 1 (HIF1A) Trancription factor using HepaRG (AID 2283503)
Procedure, shortened: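 Differentiated HepaRG cells in serum-free induction medium exposed 48 h, in duplicate, to 8-point half-log series from 100 uM in 0.5% DMSO. HIF1A mRNA measured by TaqMan qRT-PCR, normalized to ACTB/GAPDH/POLR2A, fitted bidirectionally versus DMSO.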

[7] = read-out: 3-Hydroxy-3-Methylglutaryl-CoA Synthase 2 (HMGCS2), HMGCS2 (gene 3158); experiment: LTEA_HepaRG_HMGCS2: Life Technologies and Expression Analysis (LTEA) Assay for 3-Hydroxy-3-Methylglutaryl-CoA Synthase 2 (HMGCS2) using HepaRG (AID 2283504)
Procedure, shortened: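 Human HepaRG cells in serum-free induction medium were exposed in duplicate for 48 h to 8-point half-log series from 100 uM top in 0.5% DMSO. HMGCS2 mRNA measured by TaqMan qRT-PCR, normalised to ACTB, GAPDH, POLR2A; bidirectional fit versus DMSO.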

[8] = read-out: HGF (gene 3082); experiment: LTEA_HepaRG_HGF: Life Technologies and Expression Analysis (LTEA) Assay for Hepatocyte Growth Facto (HGF) using HepaRG (AID 2283505)
Procedure, shortened: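 Differentiated HepaRG cells in serum-free induction medium exposed 48 h in duplicate, 8 half-log concentrations from 100 uM in 0.5% DMSO. HGF mRNA by qRT-PCR, normalised to ACTB, GAPDH, POLR2A; bidirectional fitting.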

[9] = read-out: Insulin Like Growth Factor 1 (IGF1), IGF1 (gene 3479); experiment: LTEA_HepaRG_IGF1: Life Technologies and Expression Analysis (LTEA) Assay for Insulin Like Growth Factor 1 (IGF1) using HepaRG (AID 2283506)
Procedure, shortened: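 Differentiated HepaRG cells in serum-free induction medium, exposed 48 h in duplicate to 8 half-log concentrations up to 100 uM in 0.5% DMSO. IGF1 mRNA by Fluidigm qRT-PCR, normalised to ACTB, GAPDH and POLR2A.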

[10] = read-out: Intercellular Adhesion Molecule 1 (ICAM1), ICAM1 (gene 3383); experiment: LTEA_HepaRG_ICAM1: Life Technologies and Expression Analysis (LTEA) Assay for Intercellular Adhesion Molecule 1 (ICAM1) using HepaRG (AID 2283507)
Procedure, shortened: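 Differentiated human HepaRG cells in serum-free induction medium exposed 48 h in duplicate to 8 half-log concentrations (top 100 uM, 0.5% DMSO). ICAM1 mRNA quantified by TaqMan qRT-PCR, normalized to ACTB, GAPDH and POLR2A; bidirectional fitting versus DMSO.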

[11] = read-out: Insulin-like growth factor-binding protein 1 (IGFBP1), IGFBP1 (gene 3484); experiment: LTEA_HepaRG_IGFBP1: Life Technologies and Expression Analysis (LTEA) Assay for Insulin-like growth factor-binding protein 1 (IGFBP1) using HepaRG (AID 2283508)
Procedure, shortened: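 HepaRG cells, plated 48 h then switched to serum-free induction medium, exposed in duplicate for 48 h to 8-point half-log series from 100 uM in 0.5% DMSO. mRNA measured by qRT-PCR, normalized to ACTB/GAPDH/POLR2A; bidirectional fit versus DMSO.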

[12] = read-out: Interleukin 6 (IL6), IL6 (gene 3569); experiment: LTEA_HepaRG_IL6: Life Technologies and Expression Analysis (LTEA) Assay for Interleukin 6 (IL6) using HepaRG (AID 2283509)
Procedure, shortened: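 HepaRG cells exposed in duplicate for 48 h to eight half-log concentrations, top 100 uM, in 0.5% DMSO serum-free induction medium. mRNA measured by qRT-PCR, normalized to ACTB, GAPDH and POLR2A. Bidirectional fit versus DMSO.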

[13] = read-out: Interleukin 6 Receptor (IL6R), IL6R (gene 3570); experiment: LTEA_HepaRG_IL6R: Life Technologies and Expression Analysis (LTEA) Assay for Interleukin 6 Receptor (IL6R) using HepaRG (AID 2283510)
Procedure, shortened: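 Differentiated HepaRG cells, plated 48 h, then exposed in duplicate for 48 h in serum-free induction medium to 8 half-log concentrations (top 100 uM, 0.5% DMSO). IL6R mRNA measured by TaqMan qRT-PCR, normalized to ACTB/GAPDH/POLR2A; bidirectional fit vs DMSO.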

[14] = read-out: Potassium channel subfamily K member 1 (KCNK1), KCNK1 (gene 3775); experiment: LTEA_HepaRG_KCNK1: Life Technologies and Expression Analysis (LTEA) Assay for Potassium channel subfamily K member 1 (KCNK1) using HepaRG (AID 2283511)
Procedure, shortened: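 Differentiated HepaRG cells, 48 h exposure in serum-free induction medium with 0.5% DMSO; 8 concentrations, half-log from 100 uM, duplicate. KCNK1 mRNA by qRT-PCR, normalized to ACTB, GAPDH, POLR2A; bidirectional fit vs DMSO.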

[15] = read-out: Keratin 19 (KRT19), KRT19 (gene 3880); experiment: LTEA_HepaRG_KRT19: Life Technologies and Expression Analysis (LTEA) Assay for Keratin 19 (KRT19) using HepaRG (AID 2283512)
Procedure, shortened: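 Differentiated HepaRG cells in serum-free induction medium, exposed 48 h in duplicate to 8 half-log concentrations up to 100 uM in 0.5% DMSO. KRT19 mRNA by qRT-PCR, normalized to ACTB, GAPDH, POLR2A; bidirectional fit vs DMSO.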

[16] = read-out: JUN Transcription Factor, JUN (gene 3725); experiment: LTEA_HepaRG_JUN: Life Technologies and Expression Analysis (LTEA) Assay for JUN Transcription Factor using HepaRG (AID 2283513)
Procedure, shortened: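 HepaRG cells, 48 h post-plating, exposed 48 h in serum-free induction medium to 8-point half-log series (top 100 uM, 0.5% DMSO), duplicate; mRNA by qRT-PCR (TaqMan, Fluidigm), normalized to ACTB/GAPDH/POLR2A; bidirectional fit vs DMSO.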

[17] = read-out: Lipase C (LIPC), LIPC (gene 3990); experiment: LTEA_HepaRG_LIPC: Life Technologies and Expression Analysis (LTEA) Assay for Lipase C (LIPC) using HepaRG (AID 2283514)
Procedure, shortened: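 HepaRG cells, 48 h after plating, treated in duplicate for 48 h in serum-free induction medium over 8 half-log concentrations from 100 uM, 0.5% DMSO. LIPC mRNA by TaqMan qRT-PCR normalized to ACTB/GAPDH/POLR2A; bidirectional fit versus DMSO.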

[18] = read-out: Lipoprotein lipase (LPL), LPL (gene 4023); experiment: LTEA_HepaRG_LPL: Life Technologies and Expression Analysis (LTEA) Assay for Lipoprotein lipase (LPL) using HepaRG (AID 2283515)
Procedure, shortened: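 Differentiated HepaRG cells, plated 48 h, then exposed 48 h in serum-free induction medium to 8 concentrations (top 100 uM, half-log steps) in 0.5% DMSO, duplicate. LPL mRNA measured by qRT-PCR, normalized to ACTB, GAPDH and POLR2A.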

[19] = read-out: growth arrest and DNA damage 45 (GADD45G), GADD45G (gene 10912); experiment: LTEA_HepaRG_GADD45G: Life Technologies and Expression Analysis (LTEA) Assay for growth arrest and DNA damage 45 (GADD45G) using HepaRG (AID 2283499)
Procedure, shortened: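 Differentiated human HepaRG cells, 48 h post-plating, exposed 48 h in serum-free induction medium to 8 half-log concentrations (top 100 uM, 0.5% DMSO) in duplicate. GADD45G mRNA measured by Fluidigm TaqMan qRT-PCR, normalized to ACTB, GAPDH, POLR2A; bidirectional fit versus DMSO.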

[20] = read-out: MicroRNA 122 (MIR122), gene 406906; experiment: LTEA_HepaRG_MIR122: Life Technologies and Expression Analysis (LTEA) Assay for MicroRNA 122 (MIR122) using HepaRG (AID 2283516); note: the transcript read is the microRNA miR-122
Procedure, shortened: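 Differentiated human HepaRG cells in serum-free induction medium exposed 48 h to 8 half-log concentrations from 100 uM in 0.5% DMSO, duplicate. MIR122 quantified by Fluidigm TaqMan qRT-PCR, normalised to ACTB, GAPDH, POLR2A; fold change fitted bidirectionally versus DMSO.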

Measured: outcome

Hypoxia-inducible factor 1-alpha (Homo sapiens), sequence (Q16665 whole entry, looked up): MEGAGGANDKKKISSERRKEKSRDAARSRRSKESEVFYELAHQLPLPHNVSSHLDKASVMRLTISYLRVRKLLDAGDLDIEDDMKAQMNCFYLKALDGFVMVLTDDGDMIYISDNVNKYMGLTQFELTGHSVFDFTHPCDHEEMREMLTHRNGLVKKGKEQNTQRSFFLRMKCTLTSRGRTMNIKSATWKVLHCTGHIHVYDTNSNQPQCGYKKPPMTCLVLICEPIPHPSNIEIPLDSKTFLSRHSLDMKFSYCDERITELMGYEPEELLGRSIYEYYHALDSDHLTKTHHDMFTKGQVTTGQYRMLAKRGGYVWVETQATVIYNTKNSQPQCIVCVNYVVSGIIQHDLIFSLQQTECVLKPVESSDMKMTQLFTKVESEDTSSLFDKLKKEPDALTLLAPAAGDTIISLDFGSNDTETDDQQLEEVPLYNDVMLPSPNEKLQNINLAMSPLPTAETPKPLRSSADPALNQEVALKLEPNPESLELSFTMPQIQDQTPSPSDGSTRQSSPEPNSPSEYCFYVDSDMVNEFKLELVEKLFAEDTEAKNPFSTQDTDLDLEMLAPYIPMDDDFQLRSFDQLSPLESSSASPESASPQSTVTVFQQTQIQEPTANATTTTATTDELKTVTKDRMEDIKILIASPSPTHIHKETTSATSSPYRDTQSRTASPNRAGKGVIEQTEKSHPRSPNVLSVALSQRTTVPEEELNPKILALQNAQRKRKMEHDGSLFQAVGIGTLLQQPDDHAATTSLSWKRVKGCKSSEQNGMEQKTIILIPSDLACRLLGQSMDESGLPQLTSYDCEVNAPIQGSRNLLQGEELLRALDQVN

COCCOC[C@H](CC1(C(=O)NC2CCC(C(=O)O)CC2)CCCC1)C(=O)Oc1ccc2c(c1)CCC2 (stereo partly specified)
inactive: [1] | [2] | [3] | [4] | [5] | [6] | [7] | [8] | [9] | [10] | [11] | [12] | [13] | [14] | [15] | [16] | [17] | [18]

COc1cc(C=O)ccc1O
inactive: [1] | [2] | [19] | [3] | [4] | [5] | [6] | [7] | [8] | [9] | [11] | [12] | [13] | [14] | [15] | [16] | [17] | [18] | [20]

O=[N+]([O-])C(CO)(CO)CO
inactive: [1] | [2] | [19] | [3] | [4] | [5] | [6] | [7] | [8] | [9] | [11] | [12] | [13] | [14] | [15] | [16] | [17] | [18] | [20]
